Holding throughout (assay): HT-SELEX; high values mean tight binding
Common to all, as to settings: protein: recombinant; vector His6-GST; dsDNA, one strand shown

The target in one assay is T1, SALL4 ZFC4 WT (HT-SELEX) (Mus musculus, UniProt Q8BX22 870-940).
T1 sequence: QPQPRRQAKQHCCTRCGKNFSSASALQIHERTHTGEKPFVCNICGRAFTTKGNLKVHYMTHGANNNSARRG
An outline of the steps:
(§1)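 DNA from a random library (1.5 µg in the first cycle, 200 ng afterwards) was incubated with purified recombinant mouse SALL4 zinc finger cluster 4, residues 870–940 (1 µg), for 10 min at room temperature in 100 µl buffer: 10 mM Tris–HCl pH 7.5, 50 mM NaCl, poly(dI-dC), DTT. Bound complexes were pulled down on Ni2+ beads, washed and PCR-amplified, and the selection was repeated for up to 6 cycles in triplicate. MiSeq reads were scanned for 6-mers, and binding signal is each canonical k-mer's read fraction as fold change over the initial random library.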

The target of assay [1] is T2, SALL4 ZFC4 R900W (HT-SELEX) (Mus musculus, UniProt Q8BX22 870-940, R900W).
T2 sequence: T1 sequence with R31W
An outline of the steps:
as §1

Assay [2] concerns the target T3, SALL4 ZFC4 G921D (HT-SELEX) (Mus musculus, UniProt Q8BX22 870-940, G921D).
T3 sequence: T1 sequence with G52D
The method in brief:
as §1

Binding signal data for 30 sequences are collected here from paper PMC9838217, “Structure of SALL4 zinc finger domain reveals link between AT-rich DNA binding and Okihiro syndrome”.

Substitutions are numbered along the chain they refer to.

For the sequence AGCAAG, the binding signal in the assay with SALL4 ZFC4 WT (HT-SELEX) turned out to be 0.735 ± 0.0328 fold-change vs cycle 0; in assay [1], 0.837 ± 0.0375 fold-change vs cycle 0; in assay [2], 0.888 ± 0.035 fold-change vs cycle 0.
Turning to AGCAAC, the binding signal with SALL4 ZFC4 WT (HT-SELEX) is 0.642 ± 0.0202 fold-change vs cycle 0; in assay [1], 0.736 ± 0.0162 fold-change vs cycle 0; in assay [2], 0.849 ± 0.0333 fold-change vs cycle 0.
On the same counts, the results for ATTGCG are 0.438 ± 0.0111 fold-change vs cycle 0, 0.47 ± 0.0102 fold-change vs cycle 0 and 0.614 ± 0.0595 fold-change vs cycle 0.
The matching figures for GACACC: 0.393 ± 0.0241 fold-change vs cycle 0, 0.461 ± 0.0351 fold-change vs cycle 0 and 0.593 ± 0.067 fold-change vs cycle 0.
The matching figures for AGATCT: 1.31 ± 0.115 fold-change vs cycle 0, 1.45 ± 0.063 fold-change vs cycle 0 and 1.47 ± 0.0799 fold-change vs cycle 0.
Consider GGCAAA, for which the binding signal with SALL4 ZFC4 WT (HT-SELEX) was 0.399 ± 0.0111 fold-change vs cycle 0; in assay [1], 0.457 ± 0.0213 fold-change vs cycle 0; in assay [2], 0.604 ± 0.0748 fold-change vs cycle 0.
The matching figures for AACTGC: 0.6 ± 0.0299 fold-change vs cycle 0, 0.647 ± 0.0277 fold-change vs cycle 0 and 0.741 ± 0.0348 fold-change vs cycle 0.
The matching figures for AAATCA: 1.98 ± 0.081 fold-change vs cycle 0, 1.8 ± 0.0687 fold-change vs cycle 0 and 1.7 ± 0.128 fold-change vs cycle 0.
Turning to AGTGTA, the binding signal with SALL4 ZFC4 WT (HT-SELEX) turned out to be 1.32 ± 0.061 fold-change vs cycle 0; in assay [1], 1.43 ± 0.0767 fold-change vs cycle 0; in assay [2], 1.36 ± 0.1 fold-change vs cycle 0.
The matching figures for GACCTC: 0.415 ± 0.0384 fold-change vs cycle 0, 0.51 ± 0.0119 fold-change vs cycle 0 and 0.644 ± 0.0572 fold-change vs cycle 0.
The matching figures for AGAGAA: 1.42 ± 0.0467 fold-change vs cycle 0, 1.64 ± 0.0726 fold-change vs cycle 0 and 1.46 ± 0.11 fold-change vs cycle 0.
The matching figures for ATATAT: 5.74 ± 0.718 fold-change vs cycle 0, 2.51 ± 0.217 fold-change vs cycle 0 and 2.2 ± 0.291 fold-change vs cycle 0.
As to GTAGCA, the binding signal with SALL4 ZFC4 WT (HT-SELEX) turned out to be 0.6472 ± 0.00166 fold-change vs cycle 0; in assay [1], 0.74 ± 0.0284 fold-change vs cycle 0; in assay [2], 0.817 ± 0.0421 fold-change vs cycle 0.
The matching figures for CACATA: 1.22 ± 0.0607 fold-change vs cycle 0, 1.28 ± 0.0534 fold-change vs cycle 0 and 1.25 ± 0.0582 fold-change vs cycle 0.
The matching figures for GCATCA: 0.645 ± 0.017 fold-change vs cycle 0, 0.724 ± 0.00868 fold-change vs cycle 0 and 0.83 ± 0.0436 fold-change vs cycle 0.
The matching figures for AATAGG: 1.27 ± 0.0647 fold-change vs cycle 0, 1.39 ± 0.0729 fold-change vs cycle 0 and 1.32 ± 0.0667 fold-change vs cycle 0.
Regarding GACTGC, the binding signal in the assay with SALL4 ZFC4 WT (HT-SELEX) is 0.3204 ± 0.00172 fold-change vs cycle 0; in assay [1], 0.399 ± 0.0161 fold-change vs cycle 0; in assay [2], 0.525 ± 0.0461 fold-change vs cycle 0.
On the same counts, the results for AGATAC are 1.32 ± 0.0304 fold-change vs cycle 0, 1.44 ± 0.052 fold-change vs cycle 0 and 1.4 ± 0.118 fold-change vs cycle 0.
The matching figures for TAATCA: 2.37 ± 0.116 fold-change vs cycle 0, 2.13 ± 0.0839 fold-change vs cycle 0 and 1.88 ± 0.168 fold-change vs cycle 0.
Regarding ACAGGG, the binding signal is 0.493 ± 0.038 fold-change vs cycle 0 in the assay with SALL4 ZFC4 WT (HT-SELEX), 0.569 ± 0.0399 fold-change vs cycle 0 in assay [1] and 0.639 ± 0.0358 fold-change vs cycle 0 in assay [2].
The matching figures for ACAGGA: 0.851 ± 0.0194 fold-change vs cycle 0, 1 ± 0.0486 fold-change vs cycle 0 and 1.01 ± 0.0583 fold-change vs cycle 0.
On the same counts, the results for AAGCTG are 0.608 ± 0.0202 fold-change vs cycle 0, 0.708 ± 0.0215 fold-change vs cycle 0 and 0.801 ± 0.0274 fold-change vs cycle 0.
Consider CCCATC, for which the binding signal in the assay with SALL4 ZFC4 WT (HT-SELEX) turned out to be 0.471 ± 0.0121 fold-change vs cycle 0; in assay [1] it was 0.54 ± 0.0172 fold-change vs cycle 0; in assay [2], 0.613 ± 0.034 fold-change vs cycle 0.
The matching figures for ATTCGC: 0.463 ± 0.033 fold-change vs cycle 0, 0.495 ± 0.0145 fold-change vs cycle 0 and 0.637 ± 0.0822 fold-change vs cycle 0.
The matching figures for CCACAG: 0.371 ± 0.0258 fold-change vs cycle 0, 0.424 ± 0.0221 fold-change vs cycle 0 and 0.535 ± 0.0512 fold-change vs cycle 0.
On the same counts, the results for AAAAGA are 1.8 ± 0.0481 fold-change vs cycle 0, 1.94 ± 0.106 fold-change vs cycle 0 and 1.7 ± 0.125 fold-change vs cycle 0.
Consider CCCGAA, for which the binding signal with SALL4 ZFC4 WT (HT-SELEX) is 0.314 ± 0.0034 fold-change vs cycle 0; in assay [1], 0.403 ± 0.0174 fold-change vs cycle 0; in assay [2] it was 0.512 ± 0.0767 fold-change vs cycle 0.
The matching figures for GCACAA: 0.447 ± 0.00967 fold-change vs cycle 0, 0.507 ± 0.00524 fold-change vs cycle 0 and 0.634 ± 0.0509 fold-change vs cycle 0.
GACAGA: the binding signal in the assay with SALL4 ZFC4 WT (HT-SELEX) is 0.725 ± 0.0509 fold-change vs cycle 0; in assay [1] it was 0.826 ± 0.0442 fold-change vs cycle 0; in assay [2], 0.903 ± 0.00925 fold-change vs cycle 0.
As to ATGAGA, the values for the binding signal (with SALL4 ZFC4 WT (HT-SELEX); in assay [1]; in assay [2]) were 1.52 ± 0.0648 fold-change vs cycle 0, 1.6 ± 0.0511 fold-change vs cycle 0 and 1.48 ± 0.107 fold-change vs cycle 0, respectively.
